Screening results deposited in PubChem by National Center for Advancing Translational Sciences (NCATS).
Tb PFK inh: qHTS Assay to Find Inhibitors of T. brucei phosphofructokinase; ATP-dependent 6-phosphofructokinase (Trypanosoma brucei brucei), O15648; T. brucei PFK, ADP-Glo luminescence; Potency, µM (top dose mostly 57.5 µM), for the others: top-dose activity, negative = inhibition, hits mostly inhibitors; 330,000 compounds, 0.17% hits;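 note: potency is the fitted concentration of half-maximal effect; 0% = uninhibited 1x PFK enzyme wells and -100% = no-enzyme wells; nearly all actives have a fitted effect of over 60% in size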
Target sequence (O15648 whole entry, looked up): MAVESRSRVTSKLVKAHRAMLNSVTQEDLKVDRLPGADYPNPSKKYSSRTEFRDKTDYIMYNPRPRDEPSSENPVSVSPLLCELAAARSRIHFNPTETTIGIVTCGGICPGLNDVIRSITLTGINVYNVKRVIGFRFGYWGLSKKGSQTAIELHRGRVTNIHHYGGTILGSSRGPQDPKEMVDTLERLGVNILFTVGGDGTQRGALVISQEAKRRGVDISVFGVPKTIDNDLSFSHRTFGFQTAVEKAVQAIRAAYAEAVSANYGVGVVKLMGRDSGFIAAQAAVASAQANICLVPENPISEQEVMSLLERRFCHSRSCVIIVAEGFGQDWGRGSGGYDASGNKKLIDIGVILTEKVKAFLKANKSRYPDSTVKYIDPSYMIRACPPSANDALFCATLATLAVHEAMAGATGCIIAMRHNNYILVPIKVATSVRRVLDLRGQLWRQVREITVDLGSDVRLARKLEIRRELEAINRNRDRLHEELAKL
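Compounds were pin-transferred as a titration series up to 57 uM into substrate buffer (0.5 mM F6P, 0.1 mM ATP, pH 8.0), then 1.25 nM PFK was added and reactions ran 45 min before ADP-Glo detection.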
Rango-impB inh: qHTS Assay for Inhibitors of Rango (Ran-regulated importin-beta cargo) - Importin beta complex formation | Importin subunit beta-1 (Homo sapiens), Q14974 | Rango CFP/YFP FRET sensor + importin beta, 45 min | Potency, µM (titrated, usually from 92.2 µM), inactives show at the highest dose inhibition of complex formation | 340,000 compounds, 0.031% hits; calls by dose curve;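 note: potency is the fitted concentration of half-maximal effect; 0% = DMSO wells and 100% = buffer wells lacking importin beta; nearly all actives have a fitted effect of over 15% in size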
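FRET biosensor Rango (snurportin 1 IBB between N-terminal EYFP and C-terminal Cerulean), 50 nM in PBS/1 mM DTT/0.02% Tween-20/0.1% BSA, preincubated 5 min RT with compound; 0.125 microM importin beta added, 45 min RT, CFP/YFP FRET ratio read.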
Tb PGK inh: qHTS Assay to Find Inhibitors of Phosphoglycerate Kinase; Phosphoglycerate kinase, glycosomal (Trypanosoma brucei brucei), P07378; Potency, µM (series often up to 57.5 µM), without a hit: top-dose activity change, negative = inhibition, hits mostly inhibitors; PGK/GAPDH coupled, Kinase-Glo luminescence, 60 min; 380,000 compounds, 0.043% hits; note: potency is the fitted concentration of half-maximal effect; % is set by controls: 0 for no effect and ±100 for the full control effect; nearly all actives have a fitted effect of over 60% in size
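Luminescent ATP detection (Kinase-Glo Plus) follows a 60-minute room-temperature incubation, with wells lacking PGK as controls. Buffer: 100 mM TEA (pH 7.6), 5 mM MgCl2, 0.01% Tween-20. Coupling enzyme GAPDH (100 nM final) supplies unstable 1,3-BPG in-well.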
Rango dissoc inh: qHTS Assay for Inhibitors of RanGTP induced Rango (Ran-regulated importin-beta cargo) - Importin beta complex dissociation; Snurportin-1 (Homo sapiens) + GTP-binding nuclear protein Ran (Homo sapiens) + Importin …; Biochemical FRET Rango-importin beta, RanGTP-induced dissociation; Potency, µM (top dose mostly 46.1 µM), for inactives: at the highest dose activity change, negative = inhibition; 340,000 compounds, 0.071% hits; AID 540253, 2011; calls by dose curve; note: potency is the fitted concentration of half-maximal effect; % of control where 0% means no effect; nearly all actives have a fitted effect of over 45% in size
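Quantitative HTS using a FRET biosensor: 0.1 uM Rango, 0.25 uM importin beta, 0.6 uM Ran, 2 mM GTP, 0.2 uM RCC1 final, PBS with DTT, Tween-20 and BSA. Post-read taken 45 min after Ran addition.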
ELG1 DNA repair: qHTS screen for small molecules that inhibit ELG1-dependent DNA repair in human embryonic kidney (HEK293T) cells expressing luciferase-tagged ELG1; 330,000 compounds, 2.3% hits; HEK293T ELG1-luciferase reporter, luminescence, 16 h; DNA damage induced by 5-fluorouridine; Potency, µM (titrated, usually from 46.1 µM), without a hit: top-dose activity change, negative = inhibition, usual class: inhibitors; AID 504467, 2011; note: potency is the fitted concentration of half-maximal effect; % is set by controls: 0 for no effect and ±100 for the full control effect; nearly all actives have a fitted effect of over 55% in size
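Reporter activity after DNA damage by 5-fluorouridine is monitored. Compound-treated cells incubate 16 hr at 37 °C, then ONE-Glo is added for 30 min before luminescence reading.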
PKM2 act: qHTS Assay for Activators of Human Muscle isoform 2 Pyruvate Kinase | purified PKM2, Kinase-Glo ATP luminescence, activation; response scale: 0% is enzyme alone, no compound | Potency, µM (highest dose often 57.5 µM), for the others: at the top dose activation, actives largely listed as activators | 260,000 compounds, 0.34% hits | AID 1631, 2009; note: potency is the fitted concentration of half-maximal effect; % is set by controls: 0 for no effect and ±100 for the full control effect; nearly all actives have a fitted effect of over 55% in size
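Kinase-Glo luminescence reports ATP generated from ADP (0.1 mM) and PEP (0.5 mM) by purified hPK-M2 after 1 h at room temperature, pH 7.2 imidazole buffer; intermediate enzyme activity allows detecting inhibitors and activators.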
HeLa tox: Secondary assay for Activators of Human Pyruvate Kinase M2 isoform - Cell Titer Glo cytotoxicity assay | AID 1898, 2009 | activity change, negative = cytotoxicity, % at 57.5 µM | HeLa viability, CellTiter-Glo ATP luminescence, 24 h | 230 tested, under 10 active | shares compounds with PKM2 act; note: % of control where 0% means no effect
An asterisk follows results filed as active; i = inactive; ? = inconclusive; / = not tested or not shown; [ ] = remark or other dose. Shown are actives, neighbours in structure and some others; about 2.4% of the full set was active somewhere. Unless noted, calls come from the whole dose curve; as a rule, active = well fitted curve in the direction sought with a large enough effect; inconclusive = small, poorly fitted or top-dose-only effect, or another doubt; inactive = no such curve, though single readings can be large; an effect the other way counts as inactive or inconclusive.

SMILES	Tb PFK inh	Rango-impB inh	Tb PGK inh	Rango dissoc inh	ELG1 DNA repair	PKM2 act	HeLa tox
CCOC(=O)c1c(-c2ccccc2)csc1NC(=O)CSc1nnnn1C	-3%	-1%	-2%	3%	4.1µM*	3.5µM*	?
O=S(=O)(c1ccc2c(c1)OCCO2)N1CCN(S(=O)(=O)c2ccccn2)CC1	-5%	-3%	-5%	5%	11%	/	-12
O=S(=O)(c1ccc2c(c1)OCCO2)N1CCN(S(=O)(=O)c2ccc3c(c2)OCCO3)CC1	-6%	/	/	/	/	/	5
COc1ccc(S(=O)(=O)NCC2CCCN(C(=O)c3ccccc3)C2)cc1 (stereo not drawn)	-8%	0%	i	1%	-10%	2.5µM*	3
CC(C)(C)c1ccc(CN2N=Nc3ccccc3S2(=O)=O)cc1	-1%	-1%	-13%	-21%	?	3.2µM*	?
O=C(NNc1ccccc1)c1ccccc1	/	3%	-8%	4%	/	/	/
O=S(=O)(c1ccc2c(c1)OCCO2)N1CCN(c2nc3ccccc3s2)CC1	3%	0%	-7%[11.5 µM]	18%	3%	4µM*	-9
CN1CCN(C(=O)c2ccc3c(=O)n(Cc4ccco4)c(=S)[nH]c3c2)CC1	-12%	3%	-2%	-19%	-3%	2%	/
c1ccc(Cn2c(-c3ccco3)nc3nc4ccccc4nc32)cc1	-2%	?	-7%	?	?	-5%	/
Cc1cc2c(s1)c1cnn(Cc3ccc(-c4ccccc4)cc3)c(=O)c1n2C	/	/	/	/	/	/	-1
FC(F)(F)Oc1ccc(Nc2nc(N3CCOCC3)nc(N3CCOCC3)n2)cc1	-2%	-6%	9%	14%	?	/	/
CCOC(=O)N1CCN(CCC(=O)Nc2cccc(Cl)c2C)CC1	0%	-1%	-2%	8%	9%	1%	/
Cc1ccc(Cl)cc1N1CCN(C(=O)c2ccc(CS(=O)c3ccccc3)o2)CC1 (stereo not drawn)	/	/	-5%	/	/	/	/
O=S(=O)(c1cccc(F)c1)N1CCN(S(=O)(=O)c2ccc3c(c2)OCCO3)CC1	/	/	/	/	/	/	11
Cc1cccc(NS(=O)(=O)c2cc3c(cc2C)n(C)c(=O)c(=O)n3C)c1	3%	0%	-3%	12%	0%	0.4µM*	-25
CC(=O)c1cccc(Nc2nc(-c3ccccc3Cl)nc3ccccc23)c1	/	/	11%	/	/	/	/
O=C(c1ccc2c(=O)n(Cc3ccco3)c(=S)[nH]c2c1)N1CCN(Cc2ccccc2)CC1	1%	-6%	2%	-6%	-15%	0.63µM*	-2
COc1cc(F)c(S(=O)(=O)N2CCN(S(=O)(=O)c3ccc4c(c3)OCCO4)CC2)c(F)c1	/	/	/	/	/	/	-8
COc1ccc(S(=O)(=O)N2CCC(C(=O)NCc3cccc(OC)c3)CC2)cc1	1%	0%	-8%	-4%	-11%	1.6µM*	0
O=C(Nc1ccc(S(=O)(=O)N2CCCCC2c2cccnc2)cc1)c1ccc(Br)cc1 (stereo not drawn)	/	/	-9%	/	/	/	/
CCOc1ccc(-c2noc(CSc3nnc(Cc4ccccc4)n3-c3cccc(C)c3)n2)cc1	/	/	-5%	/	/	/	/
O=S(=O)(c1ccc2c(c1)OCCO2)N1CCN(S(=O)(=O)c2cccc[n+]2[O-])CC1	/	/	/	/	/	/	6
N#C/C(=N\Nc1ccc(S(=O)(=O)N2CCCCC2)cc1)C(N)=S	-1%	?	i	26%	?	-8%	/
Cc1cc(C)nc(N2CCN(C(=O)CCC(=O)Nc3nnc(C(C)C)s3)CC2)n1	13%	-3%	-6%	-12%	?	-2%	/
COCCNC(=O)CSc1nc2cc3c(cc2c(=O)n1CCCC(=O)NCc1ccc2c(c1)OCO2)OCO3	/	/	-3%	/	/	/	/
SMILES	Tb PFK inh	Rango-impB inh	Tb PGK inh	Rango dissoc inh	ELG1 DNA repair	PKM2 act	HeLa tox
CN1CCN(S(=O)(=O)c2cccc(C(=O)Nc3ccc(Br)cc3Br)c2)CC1	/	0%	-5%	13%	/	/	/
Cc1cc2c(s1)c1cnn(Cc3ccc(Cl)cc3)c(=O)c1n2C	/	/	/	/	/	/	-17
CCOC(=O)/C=C1/SCC(=O)N1CC(=O)c1ccc[nH]1	/	-4%	-4%	-8%	/	/	/
O=c1[nH]c(Cn2nnc(-c3ccccc3)n2)nc2scc(-c3ccccc3)c12	0%	0%	0%	-6%	?	14µM*	-20
CCN(CC)S(=O)(=O)c1ccc(N2CCOCC2)c(NC(=O)C(=O)c2c(-c3ccccc3)cc3ccccn23)c1	4%	-4%	i	5%	?	3%	/
CCNc1ccc(C(=O)OCC)cc1NC(=O)c1cccc(N(C)C)c1	-1%	0%	-3%	-14%	?	1%	/
O=C(OCn1nnc2ccccc2c1=O)c1ccc(F)c(S(=O)(=O)N2CCOCC2)c1	/	/	0%	/	/	/	/
O=S(=O)(c1ccc2c(c1)OCCO2)N1CCN(S(=O)(=O)c2c(F)ccc(O)c2F)CC1	/	/	/	/	/	/	-6
COc1ccc(S(=O)(=O)N2CCN(S(=O)(=O)c3ccc4c(c3)OCCO4)CC2)cc1	1%	-2%	-6%	23%	-2%	0.22µM*	?
CS(=O)(=O)N1CCN(c2ccccc2NC(=O)c2ccc(Cl)cc2)CC1	0%	4%	-19%	2%	-1%	7%	/
CC(C)c1nc2sc3c(NCc4ccccc4)ncnc3c2c2c1COC(C)(C)C2	2%	-1%	-4%	5%	?	-5%	/
Cc1ccc(CSc2nnc(-c3ccc(NS(=O)(=O)c4ccccc4)cc3)o2)cc1	0%	0%	2%	-12%	2%	22%	/
CCn1c(SCC(=O)N2CCCCC2)nc2c(c1=O)SCC2	0%	3%	4%	-18%	1%	-9%	/
COc1ccc(-c2cc(C(=O)OCC(=O)c3c(N)n(C)c(=O)n(C)c3=O)c3ccccc3n2)cc1	4%	-4%	0%	-1%	9%	-8%	/
